The record followed here is PubChem BioAssay (NCI).

About 83,000 compounds went through this panel and 20% of them were active in at least one assay; those are over-represented in the sample as a whole.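 Compound tested at a single concentration for 48 hours in 96-well plates; a percent growth value below 10 was scored as active.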 Activity calls are given as the source filed them.

For the assay, the system named is NCI-H322M lung. Nature of the assay: NCI-60 one-dose screen, 48 h (100 = growth as untreated, 0 = no growth, -100 = all killed). The settings on record: 10 µM unless noted. The procedure: Growth inhibition of the NCI-H322M human Non-Small Cell Lung tumor cell line is measured as a screen for anti-cancer activity. Cells are grown in 96 well plates and exposed to the test compound for 48 hours. Compounds are tested at a single concentration, which is 10^-5 M for most compounds. The reported endpoint is percent growth (GI% or GIPRCNT), where numbers from 0 - 100% represent growth inhibition, and numbers from -100% - 0 represent cell death. For example, a value of 40 represents 60% growth inhibition. A value of 0 means no net growth occurred over the course of the experiment. A value of -40 indicates 40% of cells at the beginning of the experiment died by the end of the experiment. A value of -100 means all cells are dead at the end of the experiment.
NCI-60 Human Tumor Cell Lines Screen was performed using the standard one-dose NCI protocol, which is described in more detail at https://dtp.cancer.gov/discovery_development/nci-60/default.htm.
Compounds with GIPRCNT values below 10 were considered active. Activity score was based on GIPRCNT using the following formula: […]
Score is 0 for GIPRCNT values of 100 or above, 50 for GIPRCNT values of 0, and 100 for GIPRCNT values of -100.
As to `CC1(C)OC2COC3(C(=O)O)OC(C)(C)OC3C2O1` (stereo not given), the growth was 98.6% (inactive).
For `CC(=O)Nc1ccc(S(=O)(=O)NC(CCC(=O)Nc2ccc(Cl)cc2)C(=O)O)cc1` (stereo not given), the growth was 96.9% (inactive).
To `COc1cc(CNC(=O)CSc2nc3ccccc3c(=O)n2Cc2cc(OC)c(OC)c(OC)c2)cc(OC)c1OC` belongs 95.4% (inactive); to `CCCCCCCCCCCCOB(OCCCCCCCCCCCC)OCCCCCCCCCCCC`, 101% (inactive).
In the case of `CCN(CC)c1cc(/C=C/c2ccc(OC)c(OC)c2)nc2cc(F)c(F)cc12`, the growth is 90.9% (inactive).
To `CC1=CNNc2c3ncnc-3ncn21` belongs 107% (inactive).
To `O=C(Nc1cccc(Cl)c1)c1cc([N+](=O)[O-])ccc1O` belongs 43.9% (inactive); to `Cc1cc(N/C=c2\sc3ncnn3c2=O)no1`, 81.5% (inactive); to `Cc1cc(Nc2nc(C(=O)Nc3ccccc3)nc3ccccc23)n[nH]1`, 56.5% (inactive).
For `O=C(Nc1cc(C(F)(F)F)cc(C(F)(F)F)c1)Nc1ccc(OCc2nnc(-c3ccc(Cl)cc3)o2)c(F)c1`, the growth is 19.3% (inactive).
For `CCOP(=O)(CCN1CCN(CCCCCOc2cc3c(cc2OC)C(=O)N2CCC[C@H]2C=N3)CC1)OCC` the value was 140% (inactive); for `CC(C)C(C(=O)CCN(C)C)c1ccc(Cl)cc1` (stereo not given), 99.3% (inactive).
To `COc1cc(Br)c(OC)cc1Br` belongs 89.7% (inactive).
As to `O=C(Nc1ccc(F)c(Cl)c1)c1n[nH]c(=O)c2ccccc12`, the growth was 113% (inactive).
With `CC(C)(C)OC(=O)N1C/C(=C\c2cccs2)C(=O)/C(=C/c2cccs2)C1`, the growth is 94.3% (inactive).
To `CN1CCN(c2ccc3cc(-c4nc5ccccc5[nH]4)c(=O)oc3c2)CC1` belongs 105% (inactive); to `COc1cc(NCCCN=C(N)NC(N)=NC(C)C)c2ncccc2c1`, 52% (inactive).
To `COc1ccc2c(c1)NC(=O)CN2c1nc(C)nc2ccccc12` belongs 42.8% (inactive); to `O=C(/C=C/CN1CCCCC1)Nc1cc2c(Nc3ccc(F)c(Cl)c3F)ncnc2cc1OCCOC(F)F`, 5.03% (active); to `COc1ccc(/C(=N/O)c2cc(OC)c(OC)c(OC)c2)c(OC)c1N`, 48.4% (inactive).
For `O=C(CNC(=O)c1cccc2ccccc12)Nc1ccccc1Oc1ccccc1`, the growth is 41.8% (inactive).
For the compound `COc1ccc(C(=O)/C=C/c2cccc([N+](=O)[O-])c2)c(OC)c1`, the growth was 66% (inactive).
Regarding `COC(=O)CCCCCN=Cc1c(O)c(O)c(C(C)C)c2cc(C)c(-c3c(C)cc4c(C(C)C)c(O)c(O)c(C=NCCCCCC(=O)OC)c4c3O)c(O)c12`, the growth is 32% (inactive).
For the compound `N#Cc1ccc(NC(=O)c2ccc3cccnc3c2O)cc1`, the growth was 27.7% (inactive).
To `CC(=O)OC[Si](C)(C)c1ccccc1` belongs 109% (inactive).
To `O=S(=O)(NCCCNc1cc(-c2cn(-c3ccccc3)nc2-c2cccc(O)c2)ccn1)c1cccc(F)c1` belongs 57.9% (inactive); to `COc1ccc(/C=C2\C(=O)N(C(=O)c3csc(NC(C)=O)n3)N=C2C)cc1`, 96.7% (inactive); to `CN(C)C/C=C/C(=O)Nc1cc2c(Nc3cccc(Cl)c3F)ncnc2cc1OCCOC(F)F`, 7.68% (active).
For `COc1cc(/C=C2\CCCC3=C2N=C2SC(C)=NN2C3c2cc(OC)c(OC)c(OC)c2)cc(OC)c1OC` (stereo not given) the value was 28.5% (inactive); for `COc1ncc(-c2ccc3ncnc(Nc4cccc(Cl)c4)c3c2)cc1NS(=O)(=O)C1CC1`, -5.8% (active).
As to `O=S(=O)(NCCNc1cc(-c2cn(-c3ccccc3)nc2-c2ccccc2)ccn1)c1ccc(F)cc1`, the growth is 96.2% (inactive).
For `CCOC(=O)c1ccccc1NC(c1ccccc1)c1ccc2cccnc2c1O` (stereo not given) the value was 42.5% (inactive).
To `O=S(=O)(NCCCNc1cc(-c2cn(-c3ccccc3)nc2-c2cccc(O)c2)ccn1)c1ccc(Cl)cc1` belongs 25.2% (inactive); to `COc1ccc(OC)c(C(=O)c2oc3ccc(Br)cc3c2N)c1`, 20.9% (inactive).
On to `CC(C)C[C@H](NC(=O)Cn1ccc(NCc2ccccc2)cc1=O)B(O)O`, for which the growth is 91.3% (inactive).
To `CCC(c1cccc(Br)c1)C(C(=O)O)c1ccc(OC)cc1` (stereo not given) belongs 111% (inactive); to `Cc1ccc(OCCn2c(C)nn(-c3ccc(Cl)cc3)c2=O)cc1`, 108% (inactive); to `CC1Cc2c(N(C)C)ncnc2N(C)c2ccc(O)cc21` (stereo not given), 96.5% (inactive).
Consider `CN(C)C/C=C/C(=O)Nc1cc2c(Nc3ccc(F)c(Cl)c3F)ncnc2cc1OCCOC(F)F`, for which the growth was 1.96% (active).
On to `COc1ccc(C2NC3=C(CCCC3)C(C#N)(C#N)C2(C#N)C#N)cc1` (stereo not given), for which the growth is 109% (inactive).
